A selection: hits, their analogues and other compounds. The true share with any hit is near 0.71%.
FXIa inh mix = blocks human factor XIa in pooled compound mixtures; AID 680; purified FXIa, fluorogenic substrate; inhibition, % at 5 µM; P03951; actives 0.19% (n = 62,000);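 also: each value is inhibition by a whole ten-compound pool holding the compound; 0% = enzyme with no mixture and 100% = wells lacking enzyme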
Cathepsin G inh = blocks human cathepsin G enzyme activity | P08311 | purified enzyme, AMC-tetrapeptide fluorescence, pooled mixtures | inhibition, % at 5 µM (by protocol) | actives 0.2% (n = 62,000) | AID 581;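 active = inhibition above 20% in each of the two mixture wells holding the compound; inactive = inhibition of 20% or less in either well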;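 also: 0% = enzyme control without mixture and 100% = blank lacking enzyme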
mHtt clearance = mutant huntingtin protein clearance; HeLa Exon1htt(103Q)mCFP, aggregate imaging; zero = plate's median compound well; inhibition, % at 1.5 µM; actives 0.42% (n = 47,000); AID 853;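 active = inhibition of aggregate fluorescence above about 70%, also judged a hit by eye on the cell image, limit read from the data, passing the limit was not always enough; inconclusive = no rule stated for this call; inactive = not judged a hit on image review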;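 also: cells exposed to compound for three days before fixation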
C1s inh = human complement C1s inhibition; AID 538; purified C1s, fluorogenic AMC substrate, pooled mixtures; mean inhibition % of two 10-compound mixtures (active compounds read high), % at 5 µM (by protocol); actives 0.16% (n = 62,000);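 active = inhibition above 20% in each of the two 10-compound mixture wells holding the compound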;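 also: 0% = enzyme wells lacking compound mixture and 100% = no-enzyme blank wells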
FXIIa mix inh = inhibitors of human coagulation factor XIIa, pooled mixtures. P00748. purified FXIIa, fluorogenic substrate. inhibition, % at 5 µM. actives 0.2% (n = 62,000);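 also: 0% = enzyme without compound and 100% = no enzyme blank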
Target sequence (P00748 20-372 limits assumed): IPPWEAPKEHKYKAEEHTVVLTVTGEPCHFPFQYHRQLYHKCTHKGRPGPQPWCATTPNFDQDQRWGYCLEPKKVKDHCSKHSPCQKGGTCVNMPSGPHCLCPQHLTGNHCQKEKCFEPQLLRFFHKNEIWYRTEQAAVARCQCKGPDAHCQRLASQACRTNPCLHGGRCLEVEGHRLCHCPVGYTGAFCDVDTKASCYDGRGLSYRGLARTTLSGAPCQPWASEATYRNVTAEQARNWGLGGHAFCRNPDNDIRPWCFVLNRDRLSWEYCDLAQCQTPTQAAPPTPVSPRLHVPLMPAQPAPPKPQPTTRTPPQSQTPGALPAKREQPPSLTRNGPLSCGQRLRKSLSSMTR
Target sequence (P00748 373-615 limits assumed): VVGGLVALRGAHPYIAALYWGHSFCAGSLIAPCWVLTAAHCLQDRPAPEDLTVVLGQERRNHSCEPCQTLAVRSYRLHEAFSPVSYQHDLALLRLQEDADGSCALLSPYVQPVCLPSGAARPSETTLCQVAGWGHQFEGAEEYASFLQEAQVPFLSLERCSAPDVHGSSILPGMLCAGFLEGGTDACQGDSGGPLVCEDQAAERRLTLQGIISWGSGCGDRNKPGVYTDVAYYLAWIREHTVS
Starred values were filed as active, the others as inactive; ? = inconclusive; . = no result shown. Rule as the data show it, unless noted: active = inhibition above about 20% (passing the limit was not always enough); inactive = the rest.

SMILES | FXIa inh mix | Cathepsin G inh | mHtt clearance | C1s inh | FXIIa mix inh
O=S(=O)(NCC1CCCO1)c1ccc(S(=O)(=O)N(Cc2ccccc2F)C2CCCCC2)cc1 (configuration not stated) | . | . | -7 | . | .
CC(=O)NC(=O)NC1OC(=O)C(Cl)=C1Cl (configuration not stated) | 6 | 12 | -26 | 18 | -12
Cc1cc(O)ccc1C1(c2ccc(O)cc2C)OC(=O)c2ccccc21 | . | . | 70* | . | .
O=C(c1ccco1)N1CCN(S(=O)(=O)c2ccc(S(=O)(=O)NC3CCCCC3)cc2)CC1 | 2 | 9 | . | 71* | 9
CCCCn1c(-c2cc(Cl)ccc2OC)n[nH]c1=S | 7 | 10 | . | 43* | 3
CCOC(=O)C1CCN(CCC(=O)Nc2cccc(Cl)c2)CC1 | 5 | 1 | 14 | -5 | 35*
Nc1nncn1C(=O)c1cccs1 | 13 | 22* | 1 | 14 | 15
O=C(c1ccco1)N1CCN(S(=O)(=O)c2ccc(S(=O)(=O)NC3CCCC3)cc2)CC1 | 3 | 9 | -78 | 7 | 5
Cc1ccc(NS(=O)(=O)c2cc(C(=O)N3CCOCC3)ccc2C)cc1C | 7 | 14 | ? | 21* | 3
O=C(O)c1cccc(NS(=O)(=O)c2ccc(Cl)c(C(=O)O)c2)c1 | 17 | 24 | -48 | 15 | 22*
Cc1cc(=O)oc(C)c1C(=O)NCCN1CCOCC1 | . | . | 6 | . | .
CC(C)[C@H](NC(=O)[C@@H]1CSCN1C(=O)OC(C)(C)C)C(=O)NCC1CCC(C(=O)O)CC1 (some centres not stated) | -2 | -7 | 76* | -27 | 7
Cc1ccc(C(=O)OCC(=O)NCc2ccco2)cc1 | . | . | 31 | . | .
O=S(=O)(Nc1ccc2nc(-c3ccc(Br)o3)[nH]c2c1)c1ccccc1 | -5 | 5 | -52 | -17 | 28*
Clc1ccc(C(c2nnnn2C2CCCCC2)N(Cc2cccnc2)Cc2ccco2)cc1 (configuration not stated) | 20 | 9 | . | 16 | 4
CCOc1ccc(NC(=O)c2oc3ccccc3c2NC(=O)C(C)C)cc1 | 3 | 12 | . | 16 | 5
CC(C)C[C@H](N)c1nnc(S(=O)(=O)Cc2cccc(F)c2)o1 | 14 | 3 | 40 | -11 | -1
O=C(NCCCn1ccnc1)c1noc2c1CCc1ccccc1-2 | 19 | 95* | -7 | 17 | 5
COc1cc2nc(-c3cccs3)oc(=O)c2cc1OC | 7 | 22* | 22 | 11 | 4
COc1ccccc1NC(=O)CNC(=O)c1ccccc1C | . | . | -41 | . | .
COc1ccc(NC2CCN(C3CC(=O)N(c4ccc(F)c(Cl)c4)C3=O)CC2)cc1 (configuration not stated) | 9 | 8 | . | 18 | 2
CCc1ccc(NC(=O)CNS(=O)(=O)c2c(C)noc2C)cc1 | 2 | 1 | 36 | 1 | 2
Cc1noc(NS(=O)(=O)c2ccc(NC(=O)CSc3nc4ccccc4s3)cc2)c1C | 52* | 32 | -40 | 13 | 2
CCN1C(=O)CC(N2CCC(Nc3ccc(OC)cc3)CC2)C1=O (configuration not stated) | 21* | 8 | -38 | 13 | 2
O=C(CCSc1nccn1Cc1ccccc1)N1CCOCC1 | 7 | 22* | 26 | 18 | -4
SMILES | FXIa inh mix | Cathepsin G inh | mHtt clearance | C1s inh | FXIIa mix inh
Cc1cc(Oc2ccccc2)nc(N)n1 | -1 | 8 | -45 | 9 | 9
COc1cccc(-n2c(SCC(=O)N3CCOCC3)nnc2-c2c[nH]c3ccccc23)c1 | 24* | 6 | . | -5 | 6
COc1cc(NC(=O)c2cccs2)c(OC)cc1NC(=O)CCn1nnc2ccccc21 | 10 | 15 | . | 21* | -1
CCC(=O)Oc1ccc(C(CC)C(CC)c2ccc(OC(=O)CC)cc2)cc1 (configuration not stated) | 8 | 9 | . | 22* | 5
Cc1cccn2c(=O)c(C=NCc3ccco3)c(Nc3ccc(Cl)cc3)nc12 | 3 | 7 | . | 8 | -10
Cc1[nH]c(=O)[nH]c(=O)c1CSc1nnc([C@@H](NC(=O)OC(C)(C)C)C(C)C)o1 | 2 | 10 | 18 | 3 | -19
Cc1ccc(N2CC(C(=O)Oc3cccc(N4C(=O)CCC4=O)c3)CC2=O)cc1 (configuration not stated) | 9 | 2 | -3 | 2 | 4
O=C(COc1ccccc1Cl)OCC(=O)N1CCN(S(=O)(=O)c2ccccc2)CC1 | 6 | 13 | . | 13 | -2
COC(=O)c1ccc(C2C(C(=O)OCC(C)C)=C(C)N=C3SCCC(=O)N32)cc1 (configuration not stated) | 29* | -2 | . | 2 | 9
O=C1CC(N2CCC(O)(c3ccc(Cl)cc3)CC2)C(=O)N1 (configuration not stated) | 7 | 7 | -77 | 2 | 2
O=S(=O)(Nc1ccccc1F)c1ccc2nsnc2c1 | 2 | 0 | . | 4 | 21*
COc1ccc(S(=O)(=O)Nc2cc(C)cc(C)n2)c2ccccc12 | 0 | 1 | 86* | 3 | 2
CC(=O)c1coc2ccc(OCC(=O)O)cc12 | 4 | 12 | . | 13 | 3
CCOc1ccccc1NC(=O)C1CCN(S(=O)(=O)c2cccc3cccnc23)CC1 | 13 | -3 | . | -4 | 1
CCCCNC(=O)c1nc2ncc(Br)cn2n1 | 25* | 4 | -11 | 1 | 3
Cn1c(=O)c(C(=O)c2ccccc2)nc2ccccc21 | 1 | -16 | 77* | -42 | 3
COC(=O)c1cc(C(=O)OC)cc(N2C(=O)CC(NNC(=O)c3ccccc3Br)C2=O)c1 (configuration not stated) | . | . | 85* | . | .
CC(C)[C@H](NC(=O)OC(C)(C)C)c1nnc(S(=O)(=O)Cc2c(F)cccc2Cl)o1 | 17 | 38* | . | 13 | 5
COC(=O)c1ccc(C(=O)OC)c(NC2=NS(=O)(=O)c3ccccc32)c1 | 11 | 3 | 75* | 4 | 0
CC12CCC(C(=O)NCC3CCCO3)(OC1=O)C2(C)C (configuration not stated) | 42* | 43 | -40 | 45 | 4
CCOC(=O)C(C)n1cnc2c(cnn2-c2ccc(Cl)cc2)c1=O (configuration not stated) | 1 | 2 | . | 6 | -10
CCOc1ccc(NC(=O)CSc2nc3c(c(=O)n2C)SC(C)C3)cc1 (configuration not stated) | -1 | -1 | . | -8 | 0
CC(C)n1nnnc1SCC(=O)NCc1ccco1 | 22* | 8 | . | -1 | -5
COc1ccc2[nH]c(=O)c(CN(Cc3cccs3)Cc3nnnn3C(C)(C)C)cc2c1 | 22* | 22 | . | 13 | 6
CC1=C(C(=O)OCc2ccc3c(c2)OCO3)C(c2ccccc2)NC(=O)N1 (configuration not stated) | 8 | 1 | 74* | -25 | 5
Cc1cccc(C2(c3cccc(C)c3)OC(=O)c3ccccc32)c1 | . | . | 18 | . | .
O=C(NCC(c1cccnc1)N1CCN(c2ccc(F)cc2)CC1)OCc1ccccc1 (configuration not stated) | 4 | -6 | . | 17 | 4
CCC(C)(C)n1nnnc1C(c1ccc(OC)c(OC)c1)N1CCN(c2ccc(OC)cc2)CC1 (configuration not stated) | 1 | -7 | -12 | -12 | 4

Bioassay records (PubChem)
